From ChEMBL document CHEMBL3988442, “University of Dundee, Small-Polar-MMV Screening Library” (2021)
Screen size: about 48,000 compounds; about 13,000 (27%) showed an effect of 50% or more. The list shows a part of the results.

Tested on: Wolbachia pipientis
Assay: Anti-Wolbachia Cell-Based Screen
Format: functional
Set-up: scale not given: in the data most compounds retested in dose-response had high values
Conditions: 5 µM

| Compound | Percent Effect |
| --- | --- |
| CC(=O)NCC(=O)N1CCN(Cc2cccnc2)c2ncccc2C1 | -23.25% |
| COc1ccccc1C(=O)NCc1n[nH]c(C)n1 | 3.11% |
| COCCN(CC(C)C)c1cc(C)ncn1 | 0.855% |
| NC(=O)CC1CCCCN1C(=O)c1ccc2cc[nH]c2c1 (configuration not stated) | -8.838% |
| O=C(c1cccs1)N1CCc2c(nc(N3CCCC3)[nH]c2=O)C1 | 120% |
| FC(F)(F)c1csc(N2CCN(Cc3ccccn3)CC2)n1 | 72.86% |
| CCSc1ccc(C(=O)N2CCC3(CCC(=O)N(C)C3)CC2)s1 | 103.4% |
| Cc1cc(C)n(Cc2cccc(C(=O)N(CCC#N)CCC#N)c2)n1 | -7.761% |
| Cn1cnnc1C1CCN(c2cncc(-n3cccn3)n2)CC1 | 0.9995% |
| CN(C)c1cncc(C2CCN(CCO)CC2)n1 | -9.091% |
| Cc1cc(C)n(CC(C)NCCn2nc(C)c(Cl)c2C)n1 (configuration not stated) | 9.985% |
| Cn1cncc1-c1nnc([C@H]2CCN(Cc3cccnc3)C2)o1 | -10.77% |
| Cc1nc(CNC(=O)N(Cc2ccccc2)CC(C)(C)O)oc1C | -21.53% |
| CCn1nc(CC(C)C)cc1C(=O)N1CC(c2ccncc2)C1 | 2.203% |
| COc1ccc(Cc2noc(-c3ccc(NC(C)CO)nc3)n2)cc1 (configuration not stated) | 5.885% |
| CCC(=O)NC1CCCN(c2cncc(OCc3ccccc3)n2)C1 (configuration not stated) | 109.7% |
| O=C(NCCNc1ncccn1)C1CCCC1 | 120% |
| COc1ccc(CN2C[C@@H]3CCCO[C@@H]3[C@H](NS(C)(=O)=O)C2)cc1.O=C(O)C(F)(F)F | -19.78% |
| Cn1nc(C2CCCNC2)c2c(C(=O)NC3CC3)cc(C3CC3)nc21 (configuration not stated) | 121.4% |
| COc1cc(C)nc(N2CCN(C(=O)CNC(C)(C)C)CC2)n1 | -7.081% |
| CC(O)C1CCN(Cc2cnc3c(-c4ccccc4)cnn3c2)CC1 (configuration not stated) | 2.9% |

| Compound | Percent Effect |
| --- | --- |
| CCCc1cncnc1N1CCC(NCc2cc3ccccc3[nH]2)CC1 | -18.7% |
| O=C1N(c2ccc(Cl)cc2)Cc2n[nH]c(=O)n21 | 3.53% |
| CC(C)(C)NS(=O)(=O)c1ccc(NC(=O)C2CC2)cc1 | -16.45% |
| Cn1ccnc1CNC(=O)Nc1ccc(OC2CCC2)c(F)c1 | 1.11% |
| O=C(N1CCCC1)N1CCCC2(CCN(c3ccsc3)C2=O)C1 (configuration not stated) | -11.99% |
| CCCc1nnc(NC2CCN(C3CCSCC3)CC2)o1 | -8.087% |
| CCCS(=O)(=O)NC1CCN(c2nnc(C)c(C)c2C#N)CC1 | -4.578% |
| O=S(=O)(CCCn1cncn1)Cc1cccc(F)c1 | 2.155% |
| O=C(O)C(F)(F)F.O=C([C@H]1CCS(=O)(=O)[C@@H]2CN(CCc3ccccc3)C[C@H]12)N1CCCC1 | -9.586% |
| COc1ccc(C2(C(=O)N3CC[C@@]4(O)CCNC[C@H]4C3)CCCC2)cc1 | -11.98% |
| CCOc1ccccc1NC(=O)NCC(C)(O)CCSC (configuration not stated) | -5.529% |
| Cc1ccc(-c2nc(CN(Cc3cccs3)C3CCS(=O)(=O)C3)cs2)o1 (configuration not stated) | 4.898% |
| Nc1nc2c(c(N3CCC(CN4CCCC4=O)CC3)n1)CCNCC2 | -8.42% |
| O=C1C(N2CC[C@@H](O)C2)CCCN1Cc1cccc(C(F)(F)F)c1 (some centres not stated) | 107.1% |
| CS(=O)(=O)NCc1cc(=O)n2c(n1)CN(CC1CC1)CCC2.O=C(O)C(F)(F)F | 110.4% |
| COc1ccc(CN2CCCC2)cc1Oc1ccc2c(c1)CC(CN)O2 (configuration not stated) | -16.95% |
| CCC[C@H]1CN(CCS(C)(=O)=O)C[C@@H]1NC(=O)c1ccccn1 | 20.97% |
| CN(C)Cc1cc(C2CCCCN2S(=O)(=O)c2cccc(Cl)c2)nn1C.Cl (configuration not stated) | 167.4% |
| NC(=O)C(NC1CCN(Cc2ccc(F)cc2)CC1)c1ccccc1 (configuration not stated) | 12% |
| CO[C@@H]1CCN(Cc2nccs2)C[C@@H]1Cc1cccc(C)c1.O=C(O)C(F)(F)F | -16.54% |
| Cc1cc(C)c(S(=O)(=O)Nc2c(C)nc(N3CCCC3)nc2C)cc1C | 12.58% |

| Compound | Percent Effect |
| --- | --- |
| CCn1ccnc1CN1CCCn2nc(CNC(=O)C3CCC3)cc2C1 | 17.11% |
| CC(=O)Nc1ncc(-c2ccc(C)cc2)[nH]1 | -15.96% |
| Cc1ccccc1-c1cncc(C2CCN(CCO)CC2)n1 | 122.1% |
| c1cc2ccc(N3CCN(Cc4ccc5c(c4)OCO5)CC3)nc2[nH]1 | -12.23% |
| COC(=O)c1ccc(N2CCN(C(=O)c3ccc(=O)n(C)c3)CC2)cc1 | -4.416% |
| CCN(C(=O)CSc1ccc(C(F)(F)F)cn1)C1CC1 | -14.79% |
| CN(Cc1ccc(-n2cccn2)cc1)c1cc(N)nc(N)n1 | -3.397% |
| Cc1noc(C)c1CCCNC(=O)Nc1ccc2c(c1)COC2 | 12.5% |
| CC(C)N(C)Cc1nnc2n1CCCN(c1cnccn1)C2 | 115.4% |
| Cn1cccc1C(=O)N1CCC2(CC1)CN(c1ccccn1)CCO2.O=C(O)C(F)(F)F | -8.251% |
| Cn1cc(C(=O)N2CCCC(n3cccn3)C2)c2ccccc21 (configuration not stated) | -10.45% |
| N#Cc1cccc(CN2C[C@@H](NC(=O)C3CC3)[C@H]3OCCC[C@H]32)c1 | 101.9% |
| COc1ccc(CN2CCn3cc(CNC(=O)C4CCC4)nc3C2)cc1.O=C(O)C(F)(F)F | -6.087% |
| O=C(c1cnc(-c2cnccn2)s1)N1CCCC(n2cccn2)C1 (configuration not stated) | 90.03% |
| CCn1ncnc1CN(CCOC)Cc1ccc(C)cc1 | -0.7993% |
| CCOC(C)C(=O)NS(=O)(=O)c1cccc2cc(C)cnc12 (configuration not stated) | 6.301% |
| O=c1ccc2c(n1CC1CC1)CCC(NS(=O)(=O)C1CC1)C2 (configuration not stated) | -36.22% |
| COC(=O)CN1CCN(c2cccc(C)c2)CC1 | -56.86% |
| CCCc1cc(C(=O)Nc2nc(SC)ns2)[nH]n1 | -43.27% |
| CCCC(=O)N1CCc2nc3cc(OC)c(OC)cc3c(=O)n2CC1 | 121.4% |
